Compound activity as filed in PubChem BioAssay.
A selection: hits, their analogues and other compounds. The true share with any hit is near 28%.
D1 mod: allosteric modulators of human D1 dopamine receptor; HEK293 D1, CRE-luciferase, dopamine EC30 potentiation; actives deviate in either direction; B-score at 10 µM; hit rate 5.9% among 58,000;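 active = luminescence count or its row- and column-corrected plate score outside the 99.7% band of the plate's sample wells, on either side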
CYP2C19 inhib: blocks human cytochrome P450 2C19 | inhibition, % at 5 µM | hit rate 21% among 96,000 | P33261 | CYP2C19 Supersomes, luciferin-H EGE luminescence, 30 min | AID 778;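 active = CYP2C19 inhibition above a set limit at 5 µM in the primary screen, cut at about 50% in these data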
hDAT+cocaine: human DAT dopamine uptake with cocaine, either direction; LLC-PK1 hDAT cells, [14C]-dopamine uptake with cocaine IC80; actives deviate in either direction; hit rate 1.3% among 110,000; B-score at 10 µM; AID 449768;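 active = Z score or B-score, a plate-position-corrected score, falls beyond the plate's 99.7% confidence bounds, in either direction; inactive = both scores lie inside the 99.7% bounds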
Target sequence (Q01959 whole entry, looked up): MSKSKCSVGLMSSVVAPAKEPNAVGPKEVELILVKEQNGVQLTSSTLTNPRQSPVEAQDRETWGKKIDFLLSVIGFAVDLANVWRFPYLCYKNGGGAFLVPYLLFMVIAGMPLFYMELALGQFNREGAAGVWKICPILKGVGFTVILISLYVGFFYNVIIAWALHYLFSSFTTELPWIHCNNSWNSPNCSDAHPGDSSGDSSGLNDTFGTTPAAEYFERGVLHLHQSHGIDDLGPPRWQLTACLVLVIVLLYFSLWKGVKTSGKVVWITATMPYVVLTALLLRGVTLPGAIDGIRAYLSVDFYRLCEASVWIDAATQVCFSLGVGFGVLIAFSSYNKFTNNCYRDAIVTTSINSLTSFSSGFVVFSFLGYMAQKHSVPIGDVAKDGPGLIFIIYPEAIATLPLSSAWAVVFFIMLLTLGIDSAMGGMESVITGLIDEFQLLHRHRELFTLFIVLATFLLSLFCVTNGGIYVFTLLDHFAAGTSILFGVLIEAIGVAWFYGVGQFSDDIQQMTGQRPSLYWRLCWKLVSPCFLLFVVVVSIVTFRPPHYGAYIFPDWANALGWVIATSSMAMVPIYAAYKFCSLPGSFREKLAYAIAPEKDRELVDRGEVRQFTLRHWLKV
CYP2C9 inh: blocks human cytochrome P450 2C9 | P11712 | CYP2C9 Supersomes, luciferin-H conversion, luminescence | inhibition, % at 5 µM | hit rate 20% among 96,000 | AID 777;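 active = blocking of liver enzyme CYP2C9 beyond about 50% at 5 µM, limit read from the data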
CYP2C19 act: cytochrome P450 2C19 (human) activation | 96,000 tested, under 10 active | recombinant CYP2C19, luciferin-H EGE luminescence; active compounds read high; 0 = fully inhibited enzyme, 1 = untreated enzyme | activation factor at 5 µM | P33261 | AID 1025;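 active = activation factor of at least 2 at 5 µM in the primary screen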
CYP2C9 act: increases human cytochrome P450 2C9 activity. activation factor at 5 µM. recombinant CYP2C9, luciferin-H conversion, luminescence; active compounds read high; factor 1 = untreated enzyme, 0 = blocked. hit rate 1.4% among 96,000;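 active = activation factor of 2 or more for CYP2C9 at a 5 µM dose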
D1 PAM confirm: D1 receptor (human) allosteric modulation, confirmed; shares compounds with D1 mod; HEK293 D1 CRE-luciferase, dopamine EC30 potentiation; active compounds read high; luminescence at 10 µM; hit rate 88% among 2,200; AID 642;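 active = luminescence in either of two replicates above the same-plate mean plus 3 SD of the low-dose dopamine control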
D1 ag no DA: activates D1 CRE-luciferase signal without dopamine present | shares compounds with D1 mod | HEK293 D1 CRE-luciferase, luminescence, no dopamine; active compounds read high | luminescence at 10 µM | hit rate 0.8% among 1,900; in the data active = luminescence above about 3900
Isoprot counter: counter-screen for D1 modulators: isoproterenol response in HEK293 cells. shares compounds with D1 mod. HEK293 D1 CRE-luciferase, isoproterenol EC30 counter-screen. calls only at 10 µM. hit rate 63% among 2,200;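 active = luminescence in either replicate above plate mean of wells with a partly effective reference agonist dose plus 3 SD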;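 note: isoproterenol raises cAMP through native beta-adrenoceptor Gs so signal bypasses D1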
Each line names hits and unclear results; the compound was inactive in the other large screens (follow-up assays come after a bar, where shown).

COc1ccc(CCNC(=O)c2cnn3cccnc23)cc1OC	D1 mod 13 | D1 PAM confirm 14608 | D1 ag no DA inactive | Isoprot counter active
CCC(C(=O)NC1CCCC1)N(C(=O)Cn1nnc(-c2ccc(OC)c(OC)c2)n1)C1CCCCC1 (stereo unspecified)	D1 mod 6.8, CYP2C19 inhib 72, CYP2C9 inh 52 | D1 PAM confirm 9072 | D1 ag no DA inactive | Isoprot counter active
CC(=O)c1cnc(Nc2nc(C)c3cccc(C)c3n2)nc1C	none (no result: D1 mod, hDAT+cocaine)
Cc1ccc2[nH]c(=O)c(CN(Cc3nnnn3Cc3ccccc3)C3CCCC3)cc2c1	none
CCCCn1c(-c2nn(C)c(C)c2Cl)n[nH]c1=S	none (no result: D1 mod)
O=C(O)C1=C[C@H](C2CC2)C[C@H](OCCCCO)O1	none (no result: D1 mod, CYP2C19 inhib, CYP2C9 inh, CYP2C19 act, CYP2C9 act)
CCOc1ccc(-c2nnn(CC(=O)c3ccc4c(c3)OCCO4)n2)cc1OCC	D1 mod 9.26 | D1 PAM confirm 18056 | D1 ag no DA inactive | Isoprot counter active
Cc1cccc(-c2nnc3n2N=C(c2ccccc2)CS3)c1	D1 mod 16 | D1 PAM confirm inactive | D1 ag no DA inactive | Isoprot counter active
CCOc1ccc(C(C)=O)cc1COC(=O)C1=COCCO1	D1 mod 4.68, CYP2C19 inhib 63.5 | D1 PAM confirm 12532 | D1 ag no DA inactive | Isoprot counter active
CCCCCCCCCCC[C@@H](C[C@@H]1OC(=O)[C@H]1CCCCCC)OC(=O)[C@H](CC(C)C)NC=O	none (no result: D1 mod, CYP2C19 inhib, CYP2C9 inh, CYP2C19 act, CYP2C9 act)
O=c1c(F)cn(C2CCCO2)c(=O)n1Cc1c(F)cccc1Cl (stereo unspecified)	D1 mod 6.2, CYP2C19 inhib 92 | D1 PAM confirm 8312 | D1 ag no DA inactive | Isoprot counter active
Cc1n[nH]c(C)c1S(=O)(=O)N1CCN(C(=O)c2ccco2)CC1	none
CCN(CC)C(=O)CSc1nnc(-c2cccs2)n1Cc1ccco1	none
O=C(c1cccc2ccccc12)N1CCN(CC2CC=CCC2)CC1 (stereo unspecified)	D1 mod 4.6, CYP2C9 act 2.6 | D1 PAM confirm inactive | D1 ag no DA inactive | Isoprot counter inactive
CC(=O)N(O)CCCCCNC(=O)CCC(=O)N(O)CCCCCNC(=O)CCC(=O)N(O)CCCCCN	none (no result: D1 mod, CYP2C19 inhib, CYP2C9 inh, CYP2C19 act, CYP2C9 act)
O=c1[nH]c2cc3c(cc2cc1C(c1nnnn1C1CCCC1)N1CCSCC1)OCCO3 (stereo unspecified)	D1 mod 6.9 (no result: hDAT+cocaine) | D1 PAM confirm 10448 | D1 ag no DA inactive | Isoprot counter inactive
CCCNS(=O)(=O)c1ccc(CCC(=O)N2CCCCC2)cc1	none
O=C(Nc1ccccc1C(=O)Nc1ccc2c(c1)OCO2)c1cccs1	none (no result: D1 mod)
CCCCOc1ccc(CC(=O)NO)cc1	D1 mod 33 (no result: CYP2C19 inhib, CYP2C9 inh, CYP2C19 act, CYP2C9 act) | D1 PAM confirm 18936 | Isoprot counter active
CCOC(=O)N1CCN(C(=O)CCCn2c(=S)[nH]c3ccccc3c2=O)CC1	D1 mod 3.1, CYP2C19 inhib 52 | D1 PAM confirm 8792 | D1 ag no DA inactive | Isoprot counter inactive
O=C(NNC(=O)c1ccco1)c1cccc([N+](=O)[O-])c1	none (no result: D1 mod)
COc1cccc(/C=N/NC(=O)CCc2c(C)n[nH]c2C)c1	none (no result: D1 mod)
O=C(NC1CCCc2ccccc21)C1CCN(c2c(N3CCCC3)c(=O)c2=O)CC1 (stereo unspecified)	none (no result: CYP2C19 inhib, hDAT+cocaine, CYP2C9 inh, CYP2C19 act, CYP2C9 act)
Cc1ccc(CC(NC(=O)c2ccccc2)C(=O)NCC(=O)O)cc1 (stereo unspecified)	none (no result: D1 mod)
COc1ccc(OCc2nnc3n2N=C(c2ccc(OC)cc2)CS3)cc1	D1 mod 9.69, CYP2C19 inhib 88.4, CYP2C9 inh 89.8 | D1 PAM confirm 13236 | Isoprot counter active
c1cncc(-c2nnc3n2N=C(c2cccs2)CS3)c1	D1 mod 4.1 | D1 PAM confirm 15800 | D1 ag no DA inactive | Isoprot counter active
c1ccc2c(c1)nc(Nc1ccc3c(c1)OCO3)c1nnnn12	D1 mod 8.56 | D1 PAM confirm 10812 | D1 ag no DA inactive | Isoprot counter active
CCCCS(=O)(=O)NC1=NCN(C2CCN(Cc3ccccc3)CC2)CN1	none (no result: CYP2C19 inhib, hDAT+cocaine, CYP2C9 inh, CYP2C19 act, CYP2C9 act)
O=C(CN1CCN(c2ccc(F)cc2)CC1)N1CCOCC1	none
Cc1ccc(-c2nnc3n2N=C(c2ccccc2Br)CS3)cc1	D1 mod 16 | D1 PAM confirm 15256 | D1 ag no DA inactive | Isoprot counter active
CCOc1ncccc1C(=O)OCc1nnc(-c2ccccc2)o1	D1 mod 4.1, CYP2C19 inhib 84 | D1 PAM confirm 13008 | D1 ag no DA inactive | Isoprot counter inactive
c1ccc(C2=Nn3c(nnc3-c3ccncc3)SC2)cc1	D1 mod 2.9 | D1 PAM confirm 9856 | D1 ag no DA inactive | Isoprot counter inactive
CCCn1c(=O)c2ccccc2n2c(SCCOc3ccccc3)nnc12	D1 mod 4.7 | D1 PAM confirm 10356 | Isoprot counter inactive
NC(=O)[C@H]1CC2(CC(c3cccc(NC(=O)COc4ccc(Cl)cc4)c3)=NO2)CN1C(=O)c1ccc(Cl)cc1 (stereo partly specified)	none (no result: D1 mod, CYP2C19 inhib, CYP2C9 inh, CYP2C19 act, CYP2C9 act)
Cc1cccc(-c2nnc3sc(-c4ccccc4)nn23)c1	D1 mod 7.58 | D1 PAM confirm 15580 | D1 ag no DA inactive | Isoprot counter active
COC(=O)c1cc2oc(C)cc2n1CC(=O)Nc1cc(C)cc(C)c1	none
COC(=O)c1sc2nc(-c3ccccc3)c3c(c2c1N)CCCC3	none (no result: D1 mod)
CCOC(=O)C1CCCN(c2cc(C)nc3cc(-c4ccc(Cl)cc4)nn23)C1 (stereo unspecified)	none (no result: D1 mod, CYP2C19 inhib, CYP2C9 inh, CYP2C19 act, CYP2C9 act)
CCOc1cccc(N(C(=O)Cc2cccs2)C(C(=O)NC2CCCCC2)c2cccn2C)c1 (stereo unspecified)	none (no result: D1 mod, CYP2C19 inhib, CYP2C9 inh, CYP2C19 act, CYP2C9 act)
COC(=O)c1cc(NC(=O)CSc2nc(C)cc(=O)[nH]2)cc(C(=O)OC)c1	D1 mod 2.9 | D1 PAM confirm 6652 | D1 ag no DA inactive | Isoprot counter inactive
COc1ccc(-c2nnc(-c3cccnc3)o2)cc1OC	D1 mod 4.1 | D1 PAM confirm 8388 | Isoprot counter active
COc1cccc(-n2c(SC)nnc2-c2cnccn2)c1	D1 mod 14 (no result: CYP2C19 inhib, CYP2C9 inh, CYP2C19 act, CYP2C9 act) | D1 PAM confirm inactive | D1 ag no DA inactive | Isoprot counter inactive
CC(C)c1nnc(NC(=O)CSc2nc3ccccc3s2)s1	none
Clc1cccc(Cl)c1Cn1cc(Br)cn1	none (no result: D1 mod)
CC(C)(C)[C@@H]1C=C(C(N)=O)O[C@H](OCCCCO)C1	none (no result: D1 mod, CYP2C19 inhib, CYP2C9 inh, CYP2C19 act, CYP2C9 act)
O=c1cccccc1NCc1ccccc1	none
COc1cc(C(=O)O/N=C2\CCCc3c2ccc(OC)c3[N+](=O)[O-])cc(OC)c1OC	none (no result: D1 mod, hDAT+cocaine)
COC(=O)n1c(SC)nc2ccccc21	D1 mod 5.61 | D1 PAM confirm 11396 | D1 ag no DA inactive | Isoprot counter active
C=CCn1c(SCc2ccc(Cl)cc2)nc2c1c(=O)[nH]c(=O)n2C	D1 mod 2.9 | D1 PAM confirm 8180 | D1 ag no DA inactive | Isoprot counter active
